Assay results as given in PubChem BioAssay (NCATS).
“And” between values parts separate entries of the source, which are not always exact repeats. Identical values can stand only once. A number with no mark means an inactive call. Inconclusive results are not listed. Entries that show only a call come without a potency. The source made the active and inactive calls. Unless noted, calls follow the shape of the dose curve; as a rule, active = well fitted curve in the direction sought with a large enough effect; inconclusive = small, poorly fitted or top-dose-only effect, or another doubt; inactive = no such curve, though single readings can be large; an effect the other way counts as inactive or inconclusive.

Experiments:
[1] = AP1 Signaling Pathway (AID 357; active = well fitted curve in either direction with a large enough effect, not every such curve was filed as active;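 also: ME-180 reporter cells stimulated with EGF at its EC50 level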); conditions: ME-180 AP-1-bla reporter, EGF-induced, beta-lactamase ratio, 5 h; at 7.69 µM (top of the series) unless noted
Method in brief: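 Cells are seeded overnight, exposed to compound titrations and an EC50 level of EGF for 5 hours at 37 °C, then loaded with CCF4 dye for 2.5 hours. Beta-lactamase activity under the AP-1 element is read as a blue/green ratio.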

[2] = molecular target: Cytochrome P450 1A2 (Homo sapiens) (UniProt P05177); test: p450-cyp1a2 (AID 410; calls by dose curve; also: potency is read from the fitted curve at half-maximal effect)
Cytochrome P450 1A2 (Homo sapiens), sequence (P05177 whole entry, looked up): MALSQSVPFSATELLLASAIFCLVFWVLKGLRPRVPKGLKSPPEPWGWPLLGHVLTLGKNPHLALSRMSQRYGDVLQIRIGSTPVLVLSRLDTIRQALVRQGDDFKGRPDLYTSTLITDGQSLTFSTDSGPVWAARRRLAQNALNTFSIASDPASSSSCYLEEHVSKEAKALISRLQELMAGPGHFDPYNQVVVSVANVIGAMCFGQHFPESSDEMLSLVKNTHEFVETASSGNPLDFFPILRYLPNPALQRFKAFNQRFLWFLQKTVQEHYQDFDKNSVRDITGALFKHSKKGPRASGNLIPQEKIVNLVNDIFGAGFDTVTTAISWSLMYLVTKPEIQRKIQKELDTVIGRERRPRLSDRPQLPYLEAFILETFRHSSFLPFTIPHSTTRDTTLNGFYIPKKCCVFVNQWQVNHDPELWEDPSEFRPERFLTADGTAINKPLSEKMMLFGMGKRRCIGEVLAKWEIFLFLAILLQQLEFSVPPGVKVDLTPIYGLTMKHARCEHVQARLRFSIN
Method in brief: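 Human CYP1A2 (20nM) demethylated Luciferin-ME at its Km (100uM) in 100mM KPO4. After 10 min compound preincubation, NADPH regeneration ran the reaction 60 min at room temperature. Luciferin was read by luminescence, normalized to 57 uM furafylline.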

[3] = NFAT Signaling Pathway (AID 444; active = well fitted curve in either direction with a large enough effect, not every such curve was filed as active;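 also: carbachol stimulus at about its EC50 of 1 µM final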); conditions: Jurkat NFAT-bla M1, carbachol, beta-lactamase ratio, 5 h; at 7.69 µM (top of the series) unless noted
Method in brief: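 Jurkat cells carrying an NFAT-driven β-lactamase reporter and co-transfected muscarinic M1 receptor were treated with compound plus carbachol (1 uM final, an EC50 level) for 5 h at 37 °C. CCF4 loading followed for 1 h at RT; 460/530 nm ratio gave %activity.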

[4] = Stat Signaling Pathway (AID 446; active = well fitted curve in either direction with a large enough effect, not every such curve was filed as active;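 also: ME-180 cervical cancer cells given 40 pM IL-6 alongside compound; SIE-controlled beta-lactamase reporter measured as 460/530 nm FRET emission ratio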); conditions: ME-180 SIE beta-lactamase reporter, IL-6 stimulated, 5 h; at 7.69 µM (top of the series) unless noted
Method in brief: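 ME-180 SIE-bla cells; overnight plating; cpd + IL-6 40 pM, 5 h, 37 C; LiveBLAzer 2.5 h RT; 460/530 nm emission ratio. Normalized to 300 pM IL-6 and 125 nM JAK inhibitor controls.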

[5] = molecular target: Glucocorticoid receptor (Homo sapiens) (UniProt P04150); test: GR-GFP Redistribution (AID 450;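 active = compounds whose dose series gives a full or clear partial fitted curve of increased nuclear translocation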; also: potency is read from the fitted curve at half-maximal effect); conditions: U2OS GR-GFP nuclear translocation, laser cytometry, 2 h
Glucocorticoid receptor (Homo sapiens), sequence (P04150 whole entry, looked up, the tested form may be a part): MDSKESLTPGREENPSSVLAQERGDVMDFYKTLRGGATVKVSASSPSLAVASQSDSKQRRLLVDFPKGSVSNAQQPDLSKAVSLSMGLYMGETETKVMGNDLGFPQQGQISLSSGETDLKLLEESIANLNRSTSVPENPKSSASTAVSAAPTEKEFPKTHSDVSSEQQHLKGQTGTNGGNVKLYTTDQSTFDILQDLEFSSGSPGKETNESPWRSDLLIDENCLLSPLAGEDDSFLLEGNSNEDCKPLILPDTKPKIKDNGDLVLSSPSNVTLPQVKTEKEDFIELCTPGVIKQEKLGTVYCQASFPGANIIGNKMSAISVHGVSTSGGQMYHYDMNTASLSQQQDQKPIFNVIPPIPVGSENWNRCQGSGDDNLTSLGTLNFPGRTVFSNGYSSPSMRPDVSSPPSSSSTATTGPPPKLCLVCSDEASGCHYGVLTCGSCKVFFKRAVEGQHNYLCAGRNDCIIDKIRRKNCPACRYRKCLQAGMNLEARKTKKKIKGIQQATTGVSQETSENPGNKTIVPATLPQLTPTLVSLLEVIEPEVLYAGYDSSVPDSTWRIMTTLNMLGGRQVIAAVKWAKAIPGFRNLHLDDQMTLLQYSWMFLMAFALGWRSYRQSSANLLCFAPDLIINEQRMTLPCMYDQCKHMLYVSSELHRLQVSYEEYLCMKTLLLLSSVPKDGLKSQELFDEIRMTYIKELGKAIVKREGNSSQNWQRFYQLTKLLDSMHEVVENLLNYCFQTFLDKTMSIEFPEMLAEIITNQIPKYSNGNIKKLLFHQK

[6] = molecular target: Glucocorticoid receptor (Homo sapiens) (UniProt P04150); test: GR-EFC Redistribution (AID 451; calls by dose curve; also: potency is read from the fitted curve at half-maximal effect); conditions: CHO-K1 GR-EFC translocation, beta-gal luminescence, 2 h
Method in brief: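 CHO-K1 cells stably expressing nuclear-localized β-gal enzyme acceptor and GR fused C-terminally to the enzyme donor fragment; ligand-driven nuclear translocation restores β-gal by complementation. Compounds titrated up to 46 uM final, 2 h at 37 °C; luminescence read.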

[7] = molecular target: Guanine nucleotide-binding protein G(i) subunit alpha-1 (Homo sapiens) (UniProt P63096); test: qHTS Assay for Inhibitors of RGS12 GoLoco Motif Activity (Green Fluorophore) (AID 879);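 also: negative values mean loss of peptide binding seen as reduced polarization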
Guanine nucleotide-binding protein G(i) subunit alpha-1 (Homo sapiens), sequence (P63096 whole entry, looked up): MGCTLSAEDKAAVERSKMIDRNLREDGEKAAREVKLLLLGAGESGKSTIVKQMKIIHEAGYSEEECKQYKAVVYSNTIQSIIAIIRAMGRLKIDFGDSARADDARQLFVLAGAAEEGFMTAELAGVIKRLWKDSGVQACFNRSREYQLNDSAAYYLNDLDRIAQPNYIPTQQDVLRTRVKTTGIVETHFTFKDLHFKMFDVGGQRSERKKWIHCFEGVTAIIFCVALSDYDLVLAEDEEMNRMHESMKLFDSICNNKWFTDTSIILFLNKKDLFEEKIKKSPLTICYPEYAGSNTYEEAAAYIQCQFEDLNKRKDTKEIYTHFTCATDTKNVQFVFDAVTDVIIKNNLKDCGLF
Method in brief: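 Fluorescence polarization assay: 50 nM Gαi1 with 10 nM FITC-labeled RGS12 GoLoco peptide in 10 mM Tris pH 7.5, 150 mM NaCl, 0.1 mM GDP, 0.05% NP40, 10 min at room temperature with compound.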

[8] = molecular target: Cytochrome P450 3A4 (Homo sapiens) (UniProt P08684); test: qHTS Assay for Inhibitors and Substrates of Cytochrome P450 3A4 (AID 884); also: potency is read from the fitted curve at half-maximal effect; nearly all actives have a fitted effect of over 50% in size
Cytochrome P450 3A4 (Homo sapiens), sequence (P08684 whole entry, looked up): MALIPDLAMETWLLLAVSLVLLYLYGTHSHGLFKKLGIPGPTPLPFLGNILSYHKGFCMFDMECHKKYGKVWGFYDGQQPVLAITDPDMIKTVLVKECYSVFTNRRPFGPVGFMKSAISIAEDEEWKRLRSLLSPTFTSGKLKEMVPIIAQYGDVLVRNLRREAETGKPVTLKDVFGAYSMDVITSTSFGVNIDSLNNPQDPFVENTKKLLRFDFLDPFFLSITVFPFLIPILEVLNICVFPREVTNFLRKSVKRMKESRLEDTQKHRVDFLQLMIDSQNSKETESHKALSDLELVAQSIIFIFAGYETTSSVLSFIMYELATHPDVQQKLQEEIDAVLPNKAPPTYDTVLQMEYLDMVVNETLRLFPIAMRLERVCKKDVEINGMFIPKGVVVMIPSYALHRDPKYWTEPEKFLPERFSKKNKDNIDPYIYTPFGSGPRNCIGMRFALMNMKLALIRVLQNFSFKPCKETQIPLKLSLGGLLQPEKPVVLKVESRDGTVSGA
Method in brief: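 20 nM human CYP3A4 with 25 uM Luciferin-PPXE (at KM) in 200 mM KPO4, preincubated 10 min with compound; NADPH regeneration started a 60 min RT reaction. Luciferin detected by luminescence, normalized to 57 uM ketoconazole as full inhibition.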

[9] = molecular target: Cytochrome P450 3A4 (Homo sapiens) (UniProt P08684); test: qHTS Assay for Activators of Cytochrome P450 3A4 (AID 885); also: nearly all actives have a fitted effect of over 65% in size
Method in brief: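 20nM CYP3A4 + 25uM Luciferin-PPXE (=KM), 200mM KPO4; cpd 10 min RT; NADPH regen, 60 min RT; stop w/ detection buffer, 20 min; luminescence. Normalized to 57 uM ketoconazole.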

[10] = molecular target: Cytochrome P450 2C19 (Homo sapiens) (UniProt P33261); test: qHTS Assay for Inhibitors and Substrates of Cytochrome P450 2C19 (AID 899); also: potency is read from the fitted curve at half-maximal effect; nearly all actives have a fitted effect of over 60% in size
Cytochrome P450 2C19 (Homo sapiens), sequence (P33261 whole entry, looked up): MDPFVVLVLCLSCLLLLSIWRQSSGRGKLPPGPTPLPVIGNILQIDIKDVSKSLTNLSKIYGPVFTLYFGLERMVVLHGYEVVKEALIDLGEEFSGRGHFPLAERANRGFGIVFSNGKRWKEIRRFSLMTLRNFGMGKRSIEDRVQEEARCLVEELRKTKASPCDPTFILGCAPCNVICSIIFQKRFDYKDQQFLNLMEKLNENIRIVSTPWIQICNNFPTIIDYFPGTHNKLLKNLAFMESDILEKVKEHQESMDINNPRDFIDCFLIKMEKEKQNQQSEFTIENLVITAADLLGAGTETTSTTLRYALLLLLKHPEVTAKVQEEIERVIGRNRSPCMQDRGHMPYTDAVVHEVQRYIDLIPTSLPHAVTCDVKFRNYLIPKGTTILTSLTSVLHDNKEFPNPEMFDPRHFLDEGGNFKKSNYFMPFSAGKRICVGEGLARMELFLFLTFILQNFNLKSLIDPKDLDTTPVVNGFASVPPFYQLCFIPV
Method in brief: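 Human CYP2C19 (5nM) with Luciferin-H EGE at 10uM (its KM) in 50mM KPO4 was preincubated with compound for 10 min at 37C. NADPH regeneration started a 60 min 37C reaction. Luciferin was read by luminescence, normalized to 57uM ketoconazole.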

[11] = qHTS Assay for Identification of Small Molecule Agonists for Thrombopoietin (TPO) Signaling Pathway (AID 917)
Method in brief: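 Activators of TPO signaling were sought in murine Ba/F3 cells transfected with the human receptor, using a luciferase gene driven by the Glycoprotein IIb promoter; 24-hr compound exposure at 37 C alongside 26 pM TPO, in IL-3-free medium.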

[12] = molecular target: Muscarinic acetylcholine receptor M1 (Rattus norvegicus) (UniProt P08482); test: qHTS Assay for Antagonists of Acetylcholine Muscarinic M1 Receptor: Measurement of IP-One Response (AID 944); also: nearly all actives have a fitted effect of over 75% in size
Muscarinic acetylcholine receptor M1 (Rattus norvegicus), sequence (P08482 whole entry, looked up): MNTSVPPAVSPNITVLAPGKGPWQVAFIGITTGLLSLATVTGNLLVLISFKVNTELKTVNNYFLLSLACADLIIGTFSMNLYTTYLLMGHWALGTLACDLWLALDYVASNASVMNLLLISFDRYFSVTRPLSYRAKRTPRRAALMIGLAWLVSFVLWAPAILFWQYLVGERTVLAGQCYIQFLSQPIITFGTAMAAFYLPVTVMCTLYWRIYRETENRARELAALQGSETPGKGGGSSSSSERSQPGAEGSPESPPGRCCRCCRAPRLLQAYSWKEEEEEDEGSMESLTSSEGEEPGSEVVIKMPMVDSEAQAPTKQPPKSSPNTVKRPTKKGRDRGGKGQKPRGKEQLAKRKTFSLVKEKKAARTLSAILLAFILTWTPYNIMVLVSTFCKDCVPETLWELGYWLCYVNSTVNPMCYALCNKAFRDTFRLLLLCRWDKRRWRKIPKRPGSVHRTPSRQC
Method in brief: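 CHO cells expressing rat M1 receptor, recovered overnight, were pre-incubated 10 min with compound, then stimulated 30 min with carbachol at EC80 (200 nM) in LiCl-containing buffer, pH 7.4. IP1 accumulation was read by HTRF (620/665 nm).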

[13] = molecular target: Pyruvate kinase (Leishmania mexicana) (UniProt Q27686); test: qHTS Validation Assay for Inhibitors of Leishmania Mexicana Pyruvate Kinase (AID 945)
Pyruvate kinase (Leishmania mexicana), sequence (Q27686 2-499 E452W): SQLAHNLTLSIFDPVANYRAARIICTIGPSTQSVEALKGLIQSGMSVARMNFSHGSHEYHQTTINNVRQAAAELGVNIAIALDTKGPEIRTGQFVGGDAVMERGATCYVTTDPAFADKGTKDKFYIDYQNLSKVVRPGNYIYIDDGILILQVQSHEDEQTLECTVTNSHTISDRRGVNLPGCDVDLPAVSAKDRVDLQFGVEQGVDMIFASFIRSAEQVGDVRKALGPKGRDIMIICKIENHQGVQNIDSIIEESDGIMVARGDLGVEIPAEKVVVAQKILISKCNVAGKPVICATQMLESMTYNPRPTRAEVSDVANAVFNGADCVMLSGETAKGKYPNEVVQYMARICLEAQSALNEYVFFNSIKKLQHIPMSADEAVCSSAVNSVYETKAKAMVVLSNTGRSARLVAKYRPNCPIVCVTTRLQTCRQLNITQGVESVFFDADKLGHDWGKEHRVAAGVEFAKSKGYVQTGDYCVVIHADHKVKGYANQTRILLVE
Method in brief: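 Read-out: luminescence from PKLight stop/detection reagent, data normalized to DMSO. Reaction: 0.2 nM E451W LmPYK, 0.5 mM PEP, 0.1 mM ADP, pH 7.2, 1 h room temperature.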

[14] = molecular target: Pyruvate kinase PKM (Homo sapiens) (UniProt P14618); test: qHTS Assay for Activators of Human Muscle Pyruvate Kinase (AID 954; active = well fitted curve in the direction sought with a large enough effect, not every such curve was filed as active)
Pyruvate kinase PKM (Homo sapiens), sequence (P14618 whole entry, looked up): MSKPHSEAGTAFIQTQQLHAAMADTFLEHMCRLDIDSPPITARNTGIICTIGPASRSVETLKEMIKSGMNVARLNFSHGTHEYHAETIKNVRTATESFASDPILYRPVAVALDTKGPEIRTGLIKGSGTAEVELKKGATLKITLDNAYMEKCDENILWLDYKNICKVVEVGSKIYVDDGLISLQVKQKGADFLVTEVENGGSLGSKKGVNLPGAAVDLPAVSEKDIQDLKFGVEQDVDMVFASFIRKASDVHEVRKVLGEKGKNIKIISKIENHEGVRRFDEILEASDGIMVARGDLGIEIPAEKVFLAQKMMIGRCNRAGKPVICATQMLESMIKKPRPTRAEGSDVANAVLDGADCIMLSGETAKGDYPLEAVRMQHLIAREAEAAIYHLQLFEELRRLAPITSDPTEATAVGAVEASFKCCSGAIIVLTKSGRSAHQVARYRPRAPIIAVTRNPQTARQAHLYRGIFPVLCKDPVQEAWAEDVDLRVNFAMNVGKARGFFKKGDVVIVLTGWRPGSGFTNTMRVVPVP
Method in brief: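 Luminescence from a luciferase ATP-detection/stop reagent reported PKM2 activity. Reactions contained 0.1 nM purified human enzyme, 0.5 mM PEP, 0.1 mM ADP and 7 mM MgCl2 at pH 7.2, run 1 h at RT.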

[15] = molecular target: Alpha-galactosidase (Coffea arabica) (UniProt Q42656); test: Counterscreen for Glucocerebrosidase Inhibitors: qHTS Assay for Coffee Bean alpha-Galactosidase at pH 4.5 (AID 957)
Alpha-galactosidase (Coffea arabica), sequence (Q42656 whole entry, looked up): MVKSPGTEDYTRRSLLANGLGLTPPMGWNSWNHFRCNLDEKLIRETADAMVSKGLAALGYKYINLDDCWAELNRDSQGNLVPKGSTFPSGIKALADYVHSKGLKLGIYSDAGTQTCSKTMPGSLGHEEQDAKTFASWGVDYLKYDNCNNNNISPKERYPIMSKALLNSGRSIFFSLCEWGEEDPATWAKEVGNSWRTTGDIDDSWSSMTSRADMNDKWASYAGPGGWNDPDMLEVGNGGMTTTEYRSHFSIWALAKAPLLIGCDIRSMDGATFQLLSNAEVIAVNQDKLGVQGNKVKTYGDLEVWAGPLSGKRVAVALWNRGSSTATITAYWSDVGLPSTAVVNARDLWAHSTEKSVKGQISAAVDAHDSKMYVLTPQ
Method in brief: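 Green coffee bean enzyme (2 nM final) was incubated with compounds (0.7 nM to 77 uM) and 4-methylumbelliferyl alpha-D-galactopyranoside (80 uM final) in 50 mM citric acid, 0.005% Tween-20, pH 4.5, 20 min at room temperature; AC50 from Hill fits.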

[16] = molecular target: Alpha-galactosidase A (Homo sapiens) (UniProt P06280); test: Counterscreen for Glucocerebrosidase Inhibitors: qHTS Assay for Human alpha-Galactosidase at pH 4.5 (AID 992)
Alpha-galactosidase A (Homo sapiens), sequence (P06280 whole entry, looked up): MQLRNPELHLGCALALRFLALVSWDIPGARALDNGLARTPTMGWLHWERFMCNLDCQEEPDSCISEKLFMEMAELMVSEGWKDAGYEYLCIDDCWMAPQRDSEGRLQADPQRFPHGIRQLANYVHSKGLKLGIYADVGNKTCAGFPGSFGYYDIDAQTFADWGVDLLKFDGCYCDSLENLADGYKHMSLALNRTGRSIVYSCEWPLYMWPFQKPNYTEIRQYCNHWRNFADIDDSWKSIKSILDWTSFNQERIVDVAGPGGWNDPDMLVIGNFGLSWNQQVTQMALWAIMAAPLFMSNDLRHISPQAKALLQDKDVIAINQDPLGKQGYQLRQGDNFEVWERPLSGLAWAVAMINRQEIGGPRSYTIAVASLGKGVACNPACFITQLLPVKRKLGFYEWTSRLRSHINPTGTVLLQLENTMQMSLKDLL
Method in brief: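 Enzyme at 2 nM final was combined with compound (0.7 nM to 77 uM) and 80 uM 4-methylumbelliferyl alpha-D-galactopyranoside in 50 mM citric acid, 0.005% Tween-20, pH 4.5. After 20 min at room temperature, fluorescence was read (Ex 365/Em 440 nm); AC50 came from Hill fits.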

[17] = molecular target: alpha-glucosidase (Oryza sativa, rice) (UniProt Q653V4); test: Counterscreen for Glucocerebrosidase Inhibitors: qHTS Assay for Rice alpha-Glucosidase at pH 5.0 (AID 997)
Method in brief: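 Rice alpha-glucosidase (4 nM final) with 400 uM 4-methylumbelliferyl-alpha-D-glucopyranoside in citrate buffer pH 5.0, 20 min at room temperature, stopped at pH 10; fluorescence 365/440 nm, compounds 0.7 nM–77 uM, AC50 from Hill fits.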

[18] = molecular target: Alpha-galactosidase (Coffea arabica) (UniProt Q42656); test: Counterscreen for Glucocerebrosidase Inhibitors: qHTS Assay for Coffee Bean alpha-Galactosidase at pH 5.9 (AID 998)
Method in brief: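 Green coffee bean enzyme (2 nM final) was incubated with compounds (0.7 nM–77 uM) and 4-methylumbelliferyl alpha-D-galactopyranoside (80 uM) in citrate buffer pH 5.9, 20 min at room temperature. High-pH stop; fluorescence 365/440 nm; AC50 from Hill fits.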

[19] = molecular target: Mitogen-activated protein kinase 10 (Mus musculus) (UniProt Q61831); test: JNK3 AlphaScreen Assay (AID 530; active = well fitted curve in either direction with a large enough effect, not every such curve was filed as active;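 also: kinase came from lysate of stimulated human HepG2 cells; signal reports phosphorylation of biotinylated GST-cJun 1-79 at Ser73 with 10 µM ATP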)
Method in brief: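 JNK3 came from HepG2 lysates pre-activated with IL-1beta and TNF-alpha and phosphorylated biotinylated GST-cJun (1-79) at 10 uM ATP, pH 7.6, room temperature. Compounds were titrated. AlphaScreen signal used anti-phospho-cJun (Ser73) antibody.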

[20] = molecular target: 3',5'-cyclic-AMP phosphodiesterase 4B (Homo sapiens) (UniProt Q07343); test: qHTS Assay for Inhibitors of PDE-IV (AID 607; active = well fitted activation curve with a large enough effect in the main read-out, with a control signal flat, not every such curve was filed as active)
Method in brief: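 ACTOne HEK293 cells carry a modified cAMP-gated CNG channel and express endogenous PDE4; plated 1000 cells/well, compounds up to 22.9 uM final. Membrane-potential dye fluorescence (ex 535/em 590) was read; parental cells received 10 uM forskolin + 100 uM RO 20-1724.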

[21] = molecular target: Cytochrome P450 2C9 (Homo sapiens) (UniProt P11712); test: qHTS Assay for Inhibitors and Substrates of Cytochrome P450 2C9 (AID 883); also: potency is read from the fitted curve at half-maximal effect; nearly all actives have a fitted effect of over 60% in size
Method in brief: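 Human CYP2C9 (10nM) hydroxylated Luciferin-H (100uM, at its KM) to luciferin in 25mM KPO4. Compound was preincubated 10 min at 37C, then NADPH regeneration started a 60 min reaction at 37C. Luminescence was read after detection reagent, normalized to 57uM sulphaphenazole.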

[22] = molecular target: Cytochrome P450 2D6 (Homo sapiens) (UniProt P10635); test: qHTS Assay for Inhibitors and Substrates of Cytochrome P450 2D6 (AID 891);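 also: luciferin methyl ether substrate demethylated by CYP2D6 with NADPH regeneration; nearly all actives have a fitted effect of over 60% in size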
Method in brief: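 Human CYP2D6 (5 nM) with 30 uM Luciferin-ME EGE (at Km) in 100 mM KPO4, compound preincubated 10 min, then NADPH regeneration system for 60 min at room temperature. Luciferin read by luminescence; normalized to 1.43 uM quinidine.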

[23] = qHTS Assay for Identification of Small Molecule Antagonists for NFkB Signaling Pathway (AID 895; active = well fitted inhibition curve with a large enough effect in the signal ratio, with a control signal flat, not every such curve was filed as active; the % refers to the signal ratio; also: potency is read from the fitted curve at half-maximal effect)
Method in brief: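 NFkB-bla ME-180 cervical carcinoma cells with beta-lactamase reporter under NFkB response element; compounds added, then TNF alpha at 10 pM final (EC50), 5 h at 37 C. LiveBLAzer substrate 2 h, room temperature; emission 460/530 nm at 405 nm excitation.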

[24] = qHTS Assay for Identification of Small Molecule Antagonists for Thrombopoietin (TPO) Signaling Pathway (AID 918); conditions: TPO-dependent cell signaling reporter, antagonist mode; also: potency is read from the fitted curve at half-maximal effect; nearly all actives have a fitted effect of over 60% in size
Method in brief: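 Murine Ba/F3 cells stably expressing human TPO receptor and a Glycoprotein IIb promoter–luciferase reporter were IL-3-starved overnight, treated with compounds plus TPO (26 pM final, its EC50) for 24 hrs at 37 C, then read by luminescence.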

[25] = molecular target: Muscarinic acetylcholine receptor M1 (Rattus norvegicus) (UniProt P08482); test: qHTS Assay for Antagonists of Acetylcholine Muscarinic M1 Receptor: Kinetic Measurement of Intracellular Calcium Response (AID 943);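 also: Fluo-4 calcium signal as peak divided by basal fluorescence over 4 min; nearly all actives have a fitted effect of over 75% in size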
Method in brief: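 CHO cells stably expressing rat M1 were loaded with no-wash Fluo-4 dye for 1 h at 37C, pre-incubated 10 min with compound, then challenged with EC80 carbachol (100 nM final); kinetic calcium read 4 min, peak/basal ratio.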

[26] = molecular target: Ubiquitin carboxyl-terminal hydrolase 1 (Homo sapiens) (UniProt O94782); test: Inhibitors of USP1/UAF1: Pilot qHTS (AID 504865); also: potency is read from the fitted curve at half-maximal effect; nearly all actives have a fitted effect of over 35% in size
Method in brief: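 1nM USP1/UAF1 + cpd, 15 min RT; start w/ Ub-Rho 150nM final; kinetic FL 480/540 nm, 6 reads q60 s. Buffer 50mM HEPES pH 7.8, 0.5mM EDTA, 1mM TCEP, 0.01% Tween-20, 0.1 mg/ml BSA.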

[27] = molecular target: DNA dC->dU-editing enzyme APOBEC-3G (Homo sapiens) (UniProt Q9HC16); test: qHTS for inhibitors of Vif-A3G interactions: Validation (AID 588379)
Method in brief: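 HeLa cells stably expressing Vif and A3G-eYFP, 700 cells/well, incubated overnight at 37 deg C, then exposed to compound overnight at 37 deg C. Inhibition of Vif-mediated degradation read as increased yellow fluorescence (Ex 488/Em 500-530) by laser-scanning cytometry.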

## C[C@@H]1Cc2cc3c(cc2C(c2ccc(N)cc2)=NN1)OCO3
[1]
  activity change, negative = inhibition: -10.9% [at 38 µM]
[2]
  Potency: 5.01 µM (active)
[3]
  activity change, negative = inhibition: -10.6% [at 38 µM]
[4]
  activity, negative = inhibition: 13.7% [at 38 µM]
[5]
  Potency: > 46 µM
[6]
  Potency: > 46 µM
[7]
  outcome: inactive
[8]
  Potency: 2.51 µM (active)
[9]
  Potency: inactive
[10]
  Potency: 2 µM (active)
[11]
  outcome: inactive
[12]
  Potency: inactive
[13]
  outcome: inactive
[14]
  outcome: inactive
[15]
  outcome: inactive
[16]
  outcome: inactive
[17]
  outcome: inactive
[18]
  outcome: inactive

## CC(=O)c1c(O)c(C)c(O)c(Cc2c(O)c3c(c(C(=O)/C=C\c4ccccc4)c2O)OC(C)(C)C=C3)c1O
[1]
  activity change, negative = inhibition: -26.6% [at 38 µM]
[2]
  Potency: 12.6 µM (active) and 31.6 µM (active)
[4]
  activity, negative = inhibition: -35.6% [at 38 µM]
[6]
  Potency: > 46 µM
[19]
  Potency: inactive
[20]
  outcome: inactive
[7]
  outcome: inactive
[21]
  Potency: 0.631 µM (active)
[8]
  Potency: 6.31 µM (active)
[9]
  Potency: inactive
[22]
  Potency: inactive
[23]
  Potency: 0.794 µM (active)
[10]
  Potency: 2 µM (active)
[24]
  Potency: 2.51 µM (active)
[25]
  Potency: inactive
[12]
  Potency: inactive
[13]
  outcome: inactive
[14]
  outcome: inactive
[15]
  outcome: inactive
[16]
  outcome: inactive
[17]
  outcome: inactive
[18]
  outcome: inactive
[26]
  Potency: 79.4 µM (active)
[27]
  outcome: inactive

## C[C@]12CC[C@H](O)C[C@@H]1CC[C@H]1[C@H]2CC[C@]2(C)[C@H](C(=O)CO)CC[C@@H]12
[1]
  activity change, negative = inhibition: 0.537% [at 38 µM]
[3]
  activity change, negative = inhibition: 0.826% [at 38 µM]
[4]
  activity, negative = inhibition: 11.8% [at 38 µM]
[5]
  Potency: > 46 µM
[6]
  Potency: > 46 µM
[7]
  outcome: inactive
[9]
  Potency: inactive
[23]
  Potency: inactive
[11]
  outcome: inactive
[25]
  Potency: inactive
[13]
  outcome: inactive
[14]
  outcome: inactive
[15]
  outcome: inactive
[16]
  outcome: inactive
[17]
  outcome: inactive
[18]
  outcome: inactive
